# Experimental data published in PubChem BioAssay (Tox21).
# “And” between values parts separate entries of the source, which are not always exact repeats. Equal values may be shown once. Inconclusive results are not listed. The source made the active and inactive calls. The call rests on the fitted dose curve; in most records, active means well fitted curve in the direction sought with a large enough effect in the repeat runs; inconclusive means weak or mixed curves; inactive means no such curve, though single readings can be large; an effect the other way counts as inactive or inconclusive.
# Target: Aryl hydrocarbon receptor (Homo sapiens) (UniProt P35869)
# Experiment: qHTS assay to identify small molecule that activate the aryl hydrocarbon receptor (AhR) signaling pathway (AID 743085); further: nearly all actives have a fitted effect of over 15% in size;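 on activation: HG2L7.5c1 human HepG2 liver cells with stably integrated DRE-driven firefly reporter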
# Details: HepG2 AhR-luc (HG2L7.5c1), luciferase, 24 h; series mostly up to 70.3 µM; activation: at the top concentration
# How it was run: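 Luminescence read-out: ONE-Glo reagent, 30 min at room temperature, in HG2L7.5c1 HepG2 reporter cells treated 24 h at 37C. Viability was measured beforehand by CellTiter-Fluor fluorescence after 30 min at 37C.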
# On the % scale 0 is the no-effect control and ±100 the full control effect; potency means the concentration at half of the fitted maximal effect.
# Chain of Aryl hydrocarbon receptor (Homo sapiens) (P35869 whole entry, looked up): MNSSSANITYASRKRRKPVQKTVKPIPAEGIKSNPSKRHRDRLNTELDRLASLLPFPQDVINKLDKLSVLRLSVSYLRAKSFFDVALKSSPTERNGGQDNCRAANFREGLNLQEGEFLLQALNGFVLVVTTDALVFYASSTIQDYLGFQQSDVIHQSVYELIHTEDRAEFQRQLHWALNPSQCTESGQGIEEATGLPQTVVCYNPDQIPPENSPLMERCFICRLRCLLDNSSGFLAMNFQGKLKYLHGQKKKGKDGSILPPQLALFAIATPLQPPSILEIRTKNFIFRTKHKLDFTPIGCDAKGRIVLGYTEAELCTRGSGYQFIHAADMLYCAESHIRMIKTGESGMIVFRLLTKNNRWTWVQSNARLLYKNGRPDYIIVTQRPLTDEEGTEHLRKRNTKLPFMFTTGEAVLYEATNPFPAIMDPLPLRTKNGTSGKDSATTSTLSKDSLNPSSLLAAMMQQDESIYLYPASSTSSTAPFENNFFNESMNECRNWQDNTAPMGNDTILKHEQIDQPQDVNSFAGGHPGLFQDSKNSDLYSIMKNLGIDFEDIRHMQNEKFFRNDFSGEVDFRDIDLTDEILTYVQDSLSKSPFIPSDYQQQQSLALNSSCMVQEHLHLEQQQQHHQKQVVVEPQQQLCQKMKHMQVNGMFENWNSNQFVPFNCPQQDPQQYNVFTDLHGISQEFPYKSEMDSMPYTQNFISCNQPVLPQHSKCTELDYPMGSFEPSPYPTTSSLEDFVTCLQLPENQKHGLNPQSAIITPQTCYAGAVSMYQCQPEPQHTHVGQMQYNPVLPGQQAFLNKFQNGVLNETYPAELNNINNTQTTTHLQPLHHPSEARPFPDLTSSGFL
Structure (SMILES),activation,Potency
OC[C@H]1O[C@H](O[C@H]2O[C@H](CO)[C@@H](O)[C@H](O)[C@H]2O)[C@H](O)[C@@H](O)[C@@H]1O,-0.16% [at 95 µM] (inactive),–
CN1CCN2c3ccccc3Cc3ccccc3C2C1 (centres undefined),-0.702% (inactive),–
C/C=C/C=C/COC(=O)C(C)C,-1.03% (inactive),–
O=C1CCc2ccc(OCCCCN3CCN(c4cccc(Cl)c4Cl)CC3)cc2N1,0.592% (inactive),–
Cc1cc(C(C)(C)C)cc(C)c1CC1=NCCN1,-1.68% [at 32.5 µM] (inactive),–
CN1CCC[C@@H]1CCO[C@](C)(c1ccccc1)c1ccc(Cl)cc1,-0.374% (inactive),–
Cc1ccc(N/N=c2\c(=O)cc/c(=N\Nc3ccc(S(=O)(=O)O)cc3)c2=O)c(C)c1,–,8.63 µM (active)
Nc1ccc(NCCO)c([N+](=O)[O-])c1,–,15.4 µM (active)
O=C(c1ccc(O)c(O)c1)c1ccc(O)cc1O,–,5.44 µM (active)
CCOc1ccc2ccccc2c1C(=O)N[C@@H]1C(=O)N2[C@@H]1SC(C)(C)[C@@H]2C(=O)O,8.33% [at 32.5 µM] (inactive),–
CC(C)CCOC(=O)/C=C/c1ccccc1,2.7% [at 95 µM] (inactive),–
C[C@H]1NCc2cc(-c3ccc4c(=O)c(C(=O)O)cn(C5CC5)c4c3OC(F)F)ccc21,2.52% (inactive),–
CCCCCCCCCCCCCCCC[N+](C)(C)CC,–,inactive
CN1CCCCC1CCN1c2ccccc2Sc2ccc(S(C)=O)cc21 (centres undefined),–,inactive
Nc1cc(Cl)c(O)c(Cl)c1,–,61.1 µM (active)
O=S(=O)(O)c1ccc(N=Nc2c(O)ccc3ccccc23)cc1,–,27.3 µM (active)

Structure (SMILES),activation,Potency
CC[C@H](C)COC(=O)/C=C/c1ccc(N=Cc2ccc(OC)cc2)cc1,0.211% (inactive),–
O=c1c(O)c(-c2ccc(O)cc2O)oc2cc(O)cc(O)c12,6.49% (inactive),–
O=[N+]([O-])c1ccc(O)cc1C(F)(F)F,-0.236% (inactive),–
COCCOc1cc2cc(C(=O)NC3CCN(C(C)C)CC3)n(CC(=O)Nc3ccc(Cl)cn3)c2cn1,–,48 µM (active)
Cl[Si](Cl)(c1ccccc1)c1ccccc1,-1.21% [at 95 µM] (inactive),–
CC(C)(C)c1ccc(C(O)CCCN2CCC(C(O)(c3ccccc3)c3ccccc3)CC2)cc1 (centres undefined),–,inactive
NC(=S)NC(N)=S,0.602% (inactive),–
CCCCC/C=C\C/C=C\CCCCCCCC(=O)O,–,inactive
O=C(Nc1ccc2c(O)c(N=Nc3ccc(N=Nc4ccc(S(=O)(=O)O)cc4)cc3)c(S(=O)(=O)O)cc2c1)c1ccccc1,-0.117% (inactive),–
O=C(O)c1cc(O)c2ccccc2c1O,–,4.86 µM (active)
Cc1cc(C(C)(C)C)c(O)c(C)c1Cn1c(=O)n(Cc2c(C)cc(C(C)(C)C)c(O)c2C)c(=O)n(Cc2c(C)cc(C(C)(C)C)c(O)c2C)c1=O,-0.346% (inactive),–
CCOC(=O)c1ccc(C2CCC(NC[C@H](O)COc3ccc(O)c(NS(C)(=O)=O)c3)CC2)cc1 (some centres undefined),0.0529% (inactive),–
CC(N=C(NC#N)Nc1ccncc1)C(C)(C)C (centres undefined),3.59% (inactive),–
COc1cc(S(=O)(=O)O)c(C)cc1N=Nc1c(O)ccc2cc(S(=O)(=O)O)ccc12,-1.7% (inactive),–
CCCCCCCCCCCCCC[N+](C)(C)Cc1ccccc1,–,inactive
COc1cccc2c1C(=O)c1c(O)c3c(c(O)c1C2=O)C[C@@](O)(C(C)=O)C[C@@H]3O[C@H]1C[C@H](N)[C@H](O)[C@H](C)O1,–,2.45 µM (active)

# System: not listed separately
# Experiment: qHTS assay to identify small molecule that activate the aryl hydrocarbon receptor (AhR) signaling pathway - cell viability counter screen (AID 743086); further: nearly all actives have a fitted effect of over 45% in size;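 on viability change, negative = cytotoxic: HepG2 liver cells carrying the AhR DRE luciferase reporter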
# Details: HepG2-AhR-luc viability, CellTiter-Fluor, 24 h; series mostly up to 70.3 µM; viability change, negative = cytotoxic: at the top concentration
# How it was run: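 HepG2-AhR-luc (HG2L7.5c1) cells, 4000/well, treated 24 h at 37 C with compound; viability measured as CellTiter-Fluor fluorescence after 30 min in the same wells as the luciferase read.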
Structure (SMILES),"viability change, negative = cytotoxic",Potency
Oc1cc(Cl)cc(Cl)c1Cl,-14.4% [at 95 µM] (inactive),–
OC[C@H]1O[C@H](O[C@H]2O[C@H](CO)[C@@H](O)[C@H](O)[C@H]2O)[C@H](O)[C@@H](O)[C@@H]1O,-2.53% [at 95 µM] (inactive),–
CN1CCN2c3ccccc3Cc3ccccc3C2C1 (centres undefined),-0.483% (inactive),–
C/C=C/C=C/COC(=O)C(C)C,-4.01% (inactive),–
CCCCCC(C)OC(=O)COc1ccc(Cl)c2cccnc12 (centres undefined),-0.624% (inactive),–
O=C1CCc2ccc(OCCCCN3CCN(c4cccc(Cl)c4Cl)CC3)cc2N1,-8.63% (inactive),–
CN(C)Cc1cc(C(C)(C)C)c(O)c(C(C)(C)C)c1,0.339% (inactive),–
Cc1cc(C(C)(C)C)cc(C)c1CC1=NCCN1,-12.8% [at 32.5 µM] (inactive),–
Cc1cc(C)c(/C=C2\C(=O)Nc3ccccc32)[nH]1,3.3% (inactive),–
CCOc1ccc2ccccc2c1C(=O)N[C@@H]1C(=O)N2[C@@H]1SC(C)(C)[C@@H]2C(=O)O,3.15% [at 32.5 µM] (inactive),–
CC(C)CCOC(=O)/C=C/c1ccccc1,3.62% [at 95 µM] (inactive),–
C[C@H]1NCc2cc(-c3ccc4c(=O)c(C(=O)O)cn(C5CC5)c4c3OC(F)F)ccc21,-0.113% (inactive),–
CCCCCCCCCCCCCCCC[N+](C)(C)CC,–,18.8 µM (active) and 48.7 µM (active)
CN1CCCCC1CCN1c2ccccc2Sc2ccc(S(C)=O)cc21 (centres undefined),-19.8% (inactive),–
CCC(=O)C(=O)CC,0.169% [at 95 µM] (inactive),–
Nc1cc(Cl)c(O)c(Cl)c1,-6.93% (inactive),–

Structure (SMILES),"viability change, negative = cytotoxic",Potency
O=S(=O)(O)c1ccc(N=Nc2c(O)ccc3ccccc23)cc1,–,24.3 µM (active)
CC[C@H](C)COC(=O)/C=C/c1ccc(N=Cc2ccc(OC)cc2)cc1,-9.78% (inactive),–
O=[N+]([O-])c1ccc(O)cc1C(F)(F)F,–,61.1 µM (active)
COCCOc1cc2cc(C(=O)NC3CCN(C(C)C)CC3)n(CC(=O)Nc3ccc(Cl)cn3)c2cn1,-5.61% (inactive),–
Cl[Si](Cl)(c1ccccc1)c1ccccc1,3.75% [at 95 µM] (inactive),–
CC(C)(C)c1ccc(C(O)CCCN2CCC(C(O)(c3ccccc3)c3ccccc3)CC2)cc1 (centres undefined),-4.33% (inactive),–
NC(=S)NC(N)=S,-12.1% (inactive),–
CCCCC/C=C\C/C=C\CCCCCCCC(=O)O,–,inactive
O=C(Nc1ccc2c(O)c(N=Nc3ccc(N=Nc4ccc(S(=O)(=O)O)cc4)cc3)c(S(=O)(=O)O)cc2c1)c1ccccc1,–,19.3 µM (active)
O=C(O)c1cc(O)c2ccccc2c1O,–,54.5 µM (active)
[Cu+],23.6% (inactive),–
Cc1cc(C(C)(C)C)c(O)c(C)c1Cn1c(=O)n(Cc2c(C)cc(C(C)(C)C)c(O)c2C)c(=O)n(Cc2c(C)cc(C(C)(C)C)c(O)c2C)c1=O,-0.11% (inactive),–
CC(N=C(NC#N)Nc1ccncc1)C(C)(C)C (centres undefined),-6.15% (inactive),–
COc1cc(S(=O)(=O)O)c(C)cc1N=Nc1c(O)ccc2cc(S(=O)(=O)O)ccc12,–,9.69 µM (active)
CCCCCCCCCCCCCC[N+](C)(C)Cc1ccccc1,–,69.6 µM (active)
COc1cccc2c1C(=O)c1c(O)c3c(c(O)c1C2=O)C[C@@](O)(C(C)=O)C[C@@H]3O[C@H]1C[C@H](N)[C@H](O)[C@H](C)O1,–,5.96 µM (active) and 24.5 µM (active)
